Assay outcomes as filed in PubChem BioAssay.
Hits are enriched below; roughly 14% of the tested compounds scored in any of these assays.
LASV entry inh = blocks Lassa virus binding to or entry into cells. Lassa virus pseudotype entry inhibition, cell reporter. AID 540256. Potency, µM (highest dose often 37.9 µM), for the others: top-dose activity change, negative = inhibition, most hits filed as inhibitors. hit rate 1.2% among 300,000; calls by dose curve; tested in HEK293 cells; also: potency is read from the fitted curve at half-maximal effect; nearly all actives have a fitted effect of over 50% in size
HCV inhibitor = HCV inhibition | Huh7.5.1 HCVcc-Cre infection, luciferase reporter, 44 h | Potency, µM (highest dose often 41.8 µM), without a hit: at the highest dose activity change, negative = inhibition, hits mostly inhibitors | hit rate 3.4% among 340,000 | AID 651820; also: potency is read from the fitted curve at half-maximal effect
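Infectious HCVcc-Cre (~0.5 moi) was added to cells just after compound, with cells seeded 4 h earlier at 1,000 per well. Luciferase activity after 44 h culture reported infection; substrate was incubated 15 min at room temperature before reading.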
MARV entry inh = inhibitors of Marburg virus binding or cell entry; Marburg virus pseudotyped entry inhibition, cell reporter; Potency, µM (top dose mostly 37.8 µM), inactives show at the top dose activity change, negative = inhibition, usual class: inhibitors; hit rate 1.8% among 300,000; AID 540276; calls by dose curve; tested in HEK293 cells; also: potency is read from the fitted curve at half-maximal effect
Pf growth 96h = P. falciparum growth inhibition at 96 hours | hit rate 6.9% among 320,000 | Potency, µM (doses to about 28.7 µM), for the others: top-dose activity change, negative = inhibition, most hits filed as inhibitors | P. falciparum luciferase reporter growth, 96 h | AID 504834; also: potency is read from the fitted curve at half-maximal effect
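96 h incubation, 37 C, 5% CO2, of luciferase-reporter P. falciparum-infected RBCs (2% hematocrit, 0.05% parasitemia final) with test compounds; endpoint luminescence.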
Pf growth 48h = P. falciparum growth inhibition at 48 hours (one generation); P. falciparum luciferase growth in erythrocytes, 48 h; Potency, µM (doses to about 28.7 µM), for the others: at the highest dose activity change, negative = inhibition, usual class: inhibitors; hit rate 5.9% among 310,000; AID 504832; also: potency is read from the fitted curve at half-maximal effect
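In quantitative HTS format, infected erythrocytes bearing luciferase-reporter parasites were treated for a single generation at 37 C. Luminescence after adding detection reagent served as the growth measure.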
HCMV inh = blocks human cytomegalovirus replication; AID 1259415; activity change, negative = inhibition, % at 57.5 µM; hit rate 4.5% among 410,000; HFF cells, HCMV-luciferase reporter, 72 h; hits give low values; in the data active = activity change below about -60%; inconclusive = no clear call, values can overlap the other calls; inactive = above about -39%
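Human foreskin fibroblasts infected with luciferase-reporter HCMV at MOI 1 PFU/cell, compounds at two doses. Luciferase measured 72 h post infection; normalized to buffer-only basal and Salinomycin (10uM) controls.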
Active calls of the source: *; ? = inconclusive; · = no result shown; + = active, no number; ! = a repeat was not active; [ ] = another dose, or the depositor's remark. Unless noted, calls follow the shape of the dose curve; as a rule, active = well fitted inhibition curve with a large enough effect; inconclusive = small, poorly fitted or top-dose-only effect, or another doubt; inactive = no such curve, though single readings can be large or run the other way. % is scaled to controls: 0 for no effect and ±100 for the full control effect.

SMILES	LASV entry inh	HCV inhibitor	MARV entry inh	Pf growth 96h	Pf growth 48h	HCMV inh
COc1ccc(NC(=O)Nc2nc(C(N)Cc3ccc(C(F)(F)F)cc3)cs2)cc1 (stereo unspecified)	·	·	·	·	·	-103.2*
Cc1cc(C)n(-c2cc(Cl)ccc2[N+](=O)[O-])n1	-5.0%	-3.5%	?	16.5%	32.4%	-29.5
CCCNC(=O)C(C)n1nc(C)c2c(C)n(-c3ccccc3)nc2c1=O (stereo unspecified)	1.8%[46.1 µM]	·	·	·	·	-15.7
CCCCNC1C(CC)C(CCC)C(C#N)(C#N)C1(C#N)C#N (stereo unspecified)	?	12.6µM*	?	?	11.7µM*	·
Cc1cc(C)cc(N(CC(=O)Nc2ccc(C(F)(F)F)cc2)S(=O)(=O)c2c(C)[nH]c(=O)[nH]c2=O)c1	13.7%[46.1 µM]	?	-8.6%[46.1 µM]	5.6%	14.7µM*	-34.7
CC[C@H](NC(C)C)[C@H](O)c1ccc(O)c(O)c1	·	·	-22.7%	13.5µM*	?	·
COc1ccc(Br)cc1[C@H]1[C@H]2C=CC[C@@H](C)[C@@H]2C(=O)N1Cc1ccccc1	·	?	·	?	?	22.3
COc1ccc(Cl)cc1N(CC(=O)NCC(C)C)S(=O)(=O)c1ccc(C)c([N+](=O)[O-])c1	7.7%	0.8%	1.5%	9.28µM*	-11.6%	4.0
O=C(Nc1cccc(Cl)c1)c1cc(S(=O)(=O)N2CCCc3ccccc32)ccc1F	-4.6%[46.1 µM]	·	·	·	·	-20.7
N#Cc1cccc(C(=O)Nc2cc(S(=O)(=O)N3CCOCC3)ccc2N2CCCC2)c1	?	-3.4%	?	·	·	16.8
C[C@H]1C=CCC(=O)N[C@@H](c2ccccc2)[C@@H](C)C=CCC(=O)N[C@@H]1c1ccccc1	-12.8%[14.3 µM]	·	?	·	·	·
N#Cc1cc(S(=O)(=O)c2ccccc2)c(N)[nH]c1=O	-8.8%	5.1%	11.8%	?	3.7µM*	56.3
CC(=O)c1cn(CC(=O)Nc2ccccc2Cl)c2ccccc12	·	11.2µM*	·	148.2%	4.2%	-37.9
COC(=O)c1ccc(OC)c(CN2CCCN(Cc3cc(C)ccc3C)S2(=O)=O)c1	?	?	-8.9%[46.1 µM]	12.8%	14.7µM*	?
CCOc1ccc(NC(=NCc2ccc3c(c2)OCO3)SC2CC(=O)N(c3ccc(OCC)cc3)C2=O)cc1 (stereo unspecified)	-22.8%	?	-0.1%	3.7µM*	?	2.3
COc1cccc(-c2cc(C(=O)N3CCN(c4ncccn4)CC3)c3ccccc3n2)c1	?	?	?	-23.2%	?	67.0
COC(=O)C(C)SC1=N/C(=C/c2ccc(-n3cncn3)cc2)C(=O)N1 (stereo unspecified)	·	-27.3%	·	58.0%	219.3%	-13.3
Cc1nn(C(=O)c2cccc([N+](=O)[O-])c2C)c(C)c1S(=O)(=O)N1CCOCC1	20.5%[46.1 µM]	·	·	·	·	-17.8
CN1C/C(=C/c2ccncc2)C(=O)/C(=C/c2ccncc2)C1	?	16.3%	-0.4%[46.1 µM]	?	2.62µM*	-7.2
Cc1cc(C)c(NC(=O)CSc2nccn2-c2cccc(Cl)c2)c(C)c1	-18.8%[46.1 µM]	·	·	·	·	0.6
CCCCn1c(CCl)nc2cc(S(=O)(=O)N3CCOCC3)ccc21	0.5%	?	-21.7%	·	·	-22.9
CCOc1ccc(-n2nc3ccc(NC(=O)c4ccc5c(c4)OCCO5)cc3n2)cc1	?	6.31µM*	?	323.1%	-24.1%	-70.6*
O=C(Nc1ccc(F)cc1)N1CCN(c2ccccc2F)CC1	0.3%[46.1 µM]	·	?	·	·	-3.0
CCC(N)Cc1c[nH]c2ccccc12 (stereo unspecified)	·	-23.4%	·	0.675µM*!	4.9%	10.6
CCCCCC(=O)Nc1nc(C)c(-c2csc(Nc3ccccc3OC)n2)s1	·	0.4%	·	2.94µM*	?	26.7
SMILES	LASV entry inh	HCV inhibitor	MARV entry inh	Pf growth 96h	Pf growth 48h	HCMV inh
Cc1ccc(-c2nnn(CC(=O)N(CC(=O)NC3CCCCC3)c3ccc(F)c(Cl)c3)n2)o1	12.6µM*	?	?	-6.2%	-19.5%	-12.2
NC(=O)c1nc2c([nH]c1=O)CCCC2	·	·	·	·	·	24.9
O=c1ccc(-c2nc3ccccc3n2Cc2ccc(Cl)cc2)c[nH]1	-16.7%	-0.3%	?	9.28µM*	5.86µM*	96.2
O=C(Nc1ccc(Cc2ccncc2)cc1)c1cccc([N+](=O)[O-])c1	10.2%	?	3.0%	-9.0%	32.7%	-20.7
CC(C)[C@@]1(c2ccccc2)ON(c2ccccc2C(F)(F)F)C1=O	·	-14.1%	·	?	1.65µM*	·
O=C1C2CC=C(Cl)CC2C(=O)N1CCN1CCOCC1 (stereo unspecified)	-0.6%	21.8%	10.6%[46.1 µM]	2.0%	·	6.4
Cn1c(=O)c2c(-c3ccccc3F)c3c(nc2n(C)c1=O)-c1ccccc1C3O (stereo unspecified)	8.4%	3.6%	18.8%	0.233µM*	-20.6%	-5.8
OCCCNc1cc(-c2ccnc(Nc3cccc(Cl)c3)n2)ccn1	·	2µM*	·	0.415µM*	0.738µM*	-97.4*
COc1cc2c(cc1OC)C(C(=O)O)C(c1ccc3c(c1)OCO3)N(C)C2=O (stereo unspecified)	·	·	·	·	·	-2.7
c1ccc2nc(-c3ccncc3)ccc2c1	?	-10.7%	-12.9%	67.4%	74.1%	23.3
O=C(C1CCN(Cc2cccs2)CC1)N1CCN(Cc2ccc3c(c2)OCO3)CC1	-0.5%	?	?	36.7%	-0.9%	-103.6*
COc1ccc(CSCC(=O)N/N=C/c2ccc(OCC(=O)NCc3ccco3)cc2)cc1	?	?	?	-3.4%	-21.2%	-20.8
Cn1c(=O)oc2cc(S(=O)(=O)CCC(=O)N3CCN(c4cccc(Cl)c4)CC3)ccc21	9.9%[46.1 µM]	·	·	·	·	4.5
Cc1ccc(-c2onc(C)c2C)cc1S(=O)(=O)N1CC(C)Oc2ccccc21 (stereo unspecified)	·	12.6µM*	·	-29.1%	14.7µM*	?
O=C(/C=C/c1ccccc1)N1CCC(Cc2ccccc2)CC1	2.6%	12.9%	?	8.28µM*	?	51.8
CC1CN(S(=O)(=O)c2ccc(C(=O)Nc3nc(-c4cc5ccccc5o4)cs3)cc2)CC(C)O1 (stereo unspecified)	?	?	?	0.0%	0.0%	-25.7
Cn1cnnc1Sc1cc(N2CCN(S(=O)(=O)c3ccc(Cl)c(Cl)c3)CC2)ccc1[N+](=O)[O-]	-23.8%	?	?	-2.0%	11.7µM*	-8.8
COc1ccccc1N1CCN(C(=O)c2sc3ncnc(N4CCN(c5ccccn5)CC4)c3c2C)CC1	?	?	?	1.7%	11.7µM*	·
Cn1nc(-c2ccc(OCC(=O)N3CCN(Cc4ccccc4)CC3)cc2)c2ccccc2c1=O	-15.2%	6.31µM*	8.2µM*	?	-19.1%	?
Cc1cc(CN2CCCC(N3CCc4ccccc4C3)C2)cc(C)c1O (stereo unspecified)	·	-13.2%	·	10.4µM*	?	-18.3
COc1ccc2c(c1)-c1c(ssc1=S)C(C)(C)N2	2.4%	?	4.6%	-7.4%	?	-88.7*
CCc1nnc(NC(=O)C2CCN(c3ncnc4sc(C)c(C)c34)CC2)s1	·	-11.1%	·	41.3%	36.3%	94.2
Cc1cc(C)cc(N(C(=O)c2nsc(Cl)c2Cl)C(C(=O)NC2CCCC2)c2ccc(O)cc2)c1 (stereo unspecified)	?	?	?	25.1%	?	-70.8*
